We go through eight compounds from PubChem BioAssay (NCI).

About 83,000 compounds went through this panel and 20% of them were active in at least one assay; those are over-represented in the sample as a whole.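 Growth was measured after 48 h exposure to one concentration of compound in 96-well plates. Values under 10 count as active.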 A number with no mark means an inactive call. Active and inactive are the calls of the source.

Holding throughout (test): NCI-60 one-dose screen, 48 h (100 = growth as untreated, 0 = no growth, -100 = all killed)
One experiment concerns A549/ATCC NSCLC. The following applies: 10 µM unless noted.
The test system of another experiment is COLO 205 colon. Particulars: 10 µM.
For another experiment, the system named is MALME-3M melanoma. The following applies: 10 µM unless noted.
The test system of a further experiment is RXF 393 renal. Particulars: 10 µM unless noted.
In the next experiment the test system is UACC-257 melanoma. Particulars: 10 µM unless noted.
The test system of another experiment is HT29 colon. Particulars: 10 µM unless noted.
A further experiment has as its system U251 CNS. The following applies: 10 µM unless noted.
The test system of another experiment is SK-MEL-2 melanoma. The following applies: 10 µM unless noted.
Another experiment has as its system SN12C renal. Particulars: 10 µM unless noted.
A further experiment has as its system UO-31 renal. The following applies: 10 µM unless noted.
The next experiment concerns CAKI-1 renal. Particulars: 10 µM unless noted.
A further experiment deals with HL-60(TB) leukemia. The following applies: 10 µM unless noted.
The next experiment deals with OVCAR-8 ovarian. Particulars: 10 µM unless noted.
In the next experiment the test system is SK-OV-3 ovarian. The following applies: 10 µM unless noted.
For another experiment, the system named is HS 578T breast. Particulars: 10 µM unless noted.
The subject of the next experiment is T-47D breast. Particulars: 10 µM unless noted.
A further experiment concerns BT-549 breast. Particulars: 10 µM.
In a further experiment the test system is MDA-MB-435 melanoma. The following applies: 10 µM unless noted.
The next experiment relates to A498 renal. The following applies: 10 µM unless noted.
Another experiment deals with OVCAR-4 ovarian. The following applies: 10 µM unless noted.

On to `CC1(C)N=C(N)N=C(N)N1c1ccc(CCC(=O)Nc2cccc(S(=O)(=O)F)c2)cc1`, for which the growth was 44.6% in the experiment with A549/ATCC NSCLC; 93.4% in the experiment with COLO 205 colon; -7.62% (active) in the experiment on MALME-3M melanoma; 64.7% with RXF 393 renal; 73.3% in the experiment on UACC-257 melanoma; 66.2% with HT29 colon. Further, the growth was 42.3% in the experiment on U251 CNS; 102% with SK-MEL-2 melanoma; 46.5% in the experiment on SN12C renal; 85.2% in the experiment on UO-31 renal; -5.98% (active) with CAKI-1 renal; 47.6% with HL-60(TB) leukemia. Also, the growth is 85.8% with OVCAR-8 ovarian; 101% with SK-OV-3 ovarian; 121% with HS 578T breast; 98.4% in the experiment on T-47D breast; 84.9% in the experiment on BT-549 breast; 35.3% in the experiment with MDA-MB-435 melanoma.
In the case of `CC12CCC(=O)C=C1CCC1C2CCC2(C)C(C(=O)COC(=O)Cc3ccc(N(CCCl)CCCl)cc3)CCC12` (stereo unspecified), the growth in the experiment on COLO 205 colon was 88.5%; in the experiment with MALME-3M melanoma, 168%; with HT29 colon, 88.5%; in the experiment with U251 CNS, 75.5%; with SK-MEL-2 melanoma, 20.6%; in the experiment with SN12C renal, 73.2%. Further, the growth in the experiment with UO-31 renal is 72.8%; in the experiment with CAKI-1 renal it was 27.4%; with A498 renal, 69.8%; with HL-60(TB) leukemia, 26.7%; in the experiment on OVCAR-8 ovarian, 79.1%; in the experiment with OVCAR-4 ovarian, 91%. Further, the growth is 90% with SK-OV-3 ovarian, 82.4% in the experiment with HS 578T breast, 89.2% in the experiment with T-47D breast and 96.1% with MDA-MB-435 melanoma.
For the compound `c1ccc([As]=[As]c2ccccc2)cc1` (stereo unspecified), the growth was -22.8% (active) in the experiment on A549/ATCC NSCLC; -89.6% (active) with COLO 205 colon; -84.5% (active) in the experiment on MALME-3M melanoma; -80.3% (active) in the experiment with RXF 393 renal; -71.4% (active) in the experiment on UACC-257 melanoma; -82.8% (active) in the experiment on HT29 colon. Moreover, the growth is -98.7% (active) with U251 CNS; -20.9% (active) with SN12C renal; -96% (active) in the experiment on UO-31 renal; -51.4% (active) in the experiment on CAKI-1 renal; -48.5% (active) with A498 renal; -50.4% (active) in the experiment on HL-60(TB) leukemia. The growth is -22.4% (active) in the experiment on OVCAR-8 ovarian; 7.07% (active) in the experiment on OVCAR-4 ovarian; 27.5% in the experiment with SK-OV-3 ovarian; 37.8% in the experiment on HS 578T breast; -73.1% (active) in the experiment with T-47D breast; -96.5% (active) in the experiment with BT-549 breast. Besides, in the experiment with MDA-MB-435 melanoma, the growth is -37.6% (active).
Take `C[C@]12CC[C@H]3[C@@H](C[C@@H]4N=C(c5ccc(O)cc5)S[C@@]45C[C@H](O)CC[C@]35C)[C@@H]1CC[C@@H]2O`: the growth in the experiment with A549/ATCC NSCLC was 52.1%; in the experiment on COLO 205 colon, 77.7%; in the experiment on MALME-3M melanoma it was 72.4%; in the experiment with RXF 393 renal, -46.3% (active); in the experiment on UACC-257 melanoma, 66.2%; in the experiment on HT29 colon, 19.9%. For the same compound, the growth in the experiment with U251 CNS is 20.1%; in the experiment with SK-MEL-2 melanoma, 44.9%; in the experiment on SN12C renal, 96.7%; with UO-31 renal it was 9.33% (active); with CAKI-1 renal, 61.3%; in the experiment with A498 renal it was 49.4%. Moreover, the growth in the experiment with HL-60(TB) leukemia is 22.7%; in the experiment with OVCAR-8 ovarian, 74.2%; in the experiment with OVCAR-4 ovarian, 81.8%; in the experiment with SK-OV-3 ovarian it was 38.6%; in the experiment with HS 578T breast, 4.16% (active); with T-47D breast it was 67.7%. The growth with BT-549 breast was 59.3%.
As to `COC(C)(C)CCC[C@H](C)C/C=C/C(C)=C/C(=O)OC(C)C`, the growth in the experiment with A549/ATCC NSCLC is 98.5%; in the experiment with COLO 205 colon, 107%; in the experiment with MALME-3M melanoma, 85.9%; in the experiment on RXF 393 renal it was 104%; in the experiment with UACC-257 melanoma, 101%; in the experiment with HT29 colon it was 88%. Further, the growth was 95.9% with U251 CNS; 97.1% in the experiment on SK-MEL-2 melanoma; 92.5% in the experiment with SN12C renal; 84.9% in the experiment with UO-31 renal; 85.4% in the experiment with CAKI-1 renal; 110% with A498 renal. The growth in the experiment on HL-60(TB) leukemia was 79.8%; in the experiment with OVCAR-8 ovarian, 98.2%; in the experiment with OVCAR-4 ovarian, 90%; with SK-OV-3 ovarian, 92%; in the experiment on HS 578T breast it was 119%; in the experiment on T-47D breast it was 75.7%. Also, the growth with BT-549 breast is 103%; in the experiment on MDA-MB-435 melanoma, 97.4%.
With `C=CC(=O)NC(O)C(Cl)(Cl)Cl` (stereo unspecified), the growth in the experiment with A549/ATCC NSCLC is 103%; in the experiment on COLO 205 colon it was 111%; in the experiment on MALME-3M melanoma, 85.5%; with RXF 393 renal, 129%; with UACC-257 melanoma, 92.3%; in the experiment with HT29 colon, 106%. In addition, the growth with U251 CNS was 102%; in the experiment on SK-MEL-2 melanoma it was 84.3%; with SN12C renal, 109%; in the experiment on UO-31 renal, 94.9%; with CAKI-1 renal, 93.5%; in the experiment on A498 renal it was 120%. Besides, the growth in the experiment on HL-60(TB) leukemia is 97.7%; in the experiment on OVCAR-8 ovarian, 108%; in the experiment with OVCAR-4 ovarian, 122%; in the experiment on SK-OV-3 ovarian, 98.2%; with HS 578T breast, 120%; in the experiment with T-47D breast it was 93.4%. Moreover, the growth with BT-549 breast is 97.5%; in the experiment on MDA-MB-435 melanoma it was 105%.
Turning to `CC(=O)N1N=C(c2ccccc2)CC1c1sc(N(CCCl)CCCl)nc1Cl` (stereo unspecified), the growth is 86.3% in the experiment with A549/ATCC NSCLC; 99.5% in the experiment with COLO 205 colon; 109% in the experiment on MALME-3M melanoma; 97.5% with RXF 393 renal; 92.2% in the experiment with UACC-257 melanoma; 93.9% in the experiment on HT29 colon. Also, the growth in the experiment with U251 CNS was 92.6%; in the experiment with SK-MEL-2 melanoma, 87.1%; in the experiment on SN12C renal, 86.6%; in the experiment with UO-31 renal, 80%; in the experiment with CAKI-1 renal, 80.2%; with A498 renal, 97.5%. In addition, the growth with HL-60(TB) leukemia is 98%; in the experiment on OVCAR-8 ovarian, 95.8%; in the experiment on OVCAR-4 ovarian it was 101%; in the experiment on SK-OV-3 ovarian, 89.4%; in the experiment with HS 578T breast, 88%; in the experiment on T-47D breast it was 82.3%. For the same compound, the growth in the experiment on BT-549 breast is 92.8%; in the experiment with MDA-MB-435 melanoma, 97.4%.
Regarding `O=[N+]([O-])c1ccc(F)c([N+](=O)[O-])c1F`, the growth with A549/ATCC NSCLC is 96%; in the experiment with COLO 205 colon it was 115%; with MALME-3M melanoma, 96%; in the experiment with RXF 393 renal it was 109%; in the experiment on UACC-257 melanoma, 103%; in the experiment on HT29 colon, 103%. In addition, the growth in the experiment on U251 CNS was 101%; in the experiment on SK-MEL-2 melanoma, 93.7%; in the experiment on SN12C renal it was 103%; in the experiment with UO-31 renal, 78.3%; in the experiment with CAKI-1 renal it was 103%; in the experiment on A498 renal it was 93.7%. In addition, the growth is 92.2% in the experiment on HL-60(TB) leukemia; 104% in the experiment with OVCAR-8 ovarian; 116% with OVCAR-4 ovarian; 105% with SK-OV-3 ovarian; 103% in the experiment with HS 578T breast; 96.6% with T-47D breast. The growth in the experiment with MDA-MB-435 melanoma was 103%.
